About 83,000 compounds went through this panel and 20% of them were active in at least one assay; those are over-represented in the sample as a whole.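 48-hour exposure, single concentration, 96-well plates; percent growth endpoint where 0 means no net growth. Active: below 10.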 Unmarked numbers belong to inactive results. The source made the active and inactive calls.

The test system of one assay is SNB-19 CNS. Description: NCI-60 one-dose screen, 48 h (100 = growth as untreated, 0 = no growth, -100 = all killed). The following applies: 10 µM unless noted.
Consider `COc1cc([C@@H]2c3cc4c(cc3[C@H](OC(C)=O)[C@H]3COC(=O)[C@H]23)OCO4)cc(OC)c1OC`, for which the growth was 39.4%. Take `COC(=O)[C@@H](C)C[C@H](Cc1cn(C)c2ccccc12)NC(=O)c1csc([C@@H](C[C@H](C(C)C)N(C)C(=O)[C@@H](NC(=O)[C@H]2CCCCN2C)C(C)C)OC(C)=O)n1`: the growth was 35.6%.

For the molecule `CCOC(=O)[C@@H](C)C[C@H](Cc1ccccc1)NC(=O)c1csc([C@@H](C[C@H](C(C)C)N(C)C(=O)[C@@H](NC(=O)[C@H]2CCCCN2C)C(C)(C)C)OC(C)=O)n1`, the growth is 24%.

Regarding `CC1=C(CCCNS(C)(=O)=O)C2=C(C)C3(CC3)[C@@](C)(O)C(=O)C2=C1`, the growth is 8.19% (active). The same measure, in the same setting: the same measure for `COC(=O)[C@@H](C)C[C@H](Cc1ccccc1)NC(=O)c1cccc([C@@H](C[C@H](C(C)C)N(C)C(=O)[C@@H](NC(=O)[C@H]2CCCCN2C)C(C)C)OC(C)=O)n1`: 18.5%; for `CNC(=O)Oc1ccc(C(C)(C)C)cc1OC(=O)NC`: 101%; for `CC1(C)C(C(=O)c2cn(CCCCF)c3ccccc23)C1(C)C`: 104%. On to `CC(=O)O[C@H](C[C@H](C(C)C)N(C)C(=O)[C@@H](NC(=O)[C@H]1CCCCN1C)C(C)C)c1nc(C(=O)NC2CCC(C(=O)O)CC2)cs1` (stereo partly drawn), for which the growth was 40.9%. For the molecule `CCCC[C@H](NC(=O)[C@H]1CCCN1C)C(=O)N(C)[C@H](C[C@@H](OC(C)=O)c1nc(C(=O)N[C@@H](Cc2ccccc2)C[C@H](C)C(=O)OCC)cs1)C(C)C`, the growth is 38.4%.

`CCOC(=O)[C@@H](C)C[C@H](Cc1ccccc1)NC(=O)c1csc([C@@H](C[C@H](C(C)C)N(C)C(=O)CNC(=O)[C@H]2CCCCN2C)OC(C)=O)n1`: the growth is 17.4%. The same measure, in the same setting: under `COc1ccc([As]=[As]c2ccc(OC)c(NCS(=O)(=O)O)c2)cc1NCS(=O)(=O)O` (stereo not drawn) stands 0.15% (active); under `CC1=C(CCCOC(=O)[C@H](N)CC(C)C)C2=C(C)C3(CC3)[C@@](C)(O)C(=O)C2=C1`, 45.4%. Still for that read-out and setting: under `O=[N+]([O-])c1cc(I)cc([N+](=O)[O-])c1` stands 113%; under `CC(=O)OC[C@]1(C)C=C2C(=O)[C@](C)(O)C3(CC3)C(C)=C2[C@H]1OC(=O)N(C)CCN(C)C(=O)OC(C)(C)C`, 8.79% (active); under `CC[C@H](C)[C@H](NC(=O)[C@H]1CCCCN1C)C(=O)N(C)[C@H](CCc1nc(C(=O)N[C@@H](Cc2ccccc2)C[C@H](C)C(=O)OC)cs1)C(C)C`, 35.2%. With `COc1ccc(Nc2ccc([N+](=O)[O-])cc2[N+](=O)[O-])cc1CN(CCCl)CCCl`, the growth is 22.3%. Still for that read-out and setting: under `COC(=O)CCc1c[nH]c2ccc(N(CCCl)CCCl)cc12` stands 54%; under `Nc1c(F)cc(-c2nc3cc(F)ccc3[se]2)cc1F`, 104%; under `COC(=O)[C@@]1(C)CC[C@]2(C)CC[C@]3(C)C4=CC=C5C(=CC(=O)C(O)=C5C)[C@]4(C)CC[C@@]3(C)[C@@H]2C1`, -94.2% (active). On to `COC(=O)[C@@H](C)C[C@H](Cc1ccccc1)NC(=O)c1nc([C@@H](C[C@H](C(C)C)N(C)C(=O)[C@@H](NC(=O)[C@H]2CCCCN2C)C(C)C)OC(C)=O)sc1C`, for which the growth is 24.3%. Still for that read-out and setting: the same measure for `CC(=O)O[C@H](C[C@H](C(C)C)N(C)C(=O)[C@@H](NC(=O)[C@H]1CCCN1C)C(C)C)c1nc(C(=O)N[C@@H](Cc2ccccc2)C[C@H](C)C(=O)O)c(C)s1`: 33.2%; for `CCOC(=O)[C@@H](C)C[C@H](Cc1ccccc1)NC(=O)c1csc([C@@H](C[C@H](C(C)C)N(C)C(=O)[C@H](CCC(C)C)NC(=O)[C@H]2CCCCN2C)OC(C)=O)n1`: 39.9%; for `COC(=O)C12CC(NC(=O)c3csc([C@@H](C[C@H](C(C)C)N(C)C(=O)[C@@H](NC(=O)[C@H]4CCCCN4C)C(C)C)OC(C)=O)n3)(C1)C2`: 29.1%.

For the molecule `Clc1ccc2nnnn2n1`, the growth was 91.7%.

In the case of `CC[C@H](C)[C@H](NC(=O)[C@H]1CCCCN1C)C(=O)N(C)[C@H](C[C@@H](O)c1nc(C(=O)N[C@@H](Cc2ccccc2)C[C@H](C)C(=O)O)cs1)C(C)C`, the growth was 65.2%. On the same count and under the same terms, the same measure for `N#C[S-].[Au+].c1ccc(CN2[CH-]N(Cc3ccccc3)C(c3ccccc3)=C2c2ccccc2)cc1`: 16.1%; for `CCCCCCCCCCCCNC(c1ccccc1)C(O)c1ccccc1` (stereo not drawn): 87.4%.

A further assay has as its system U251 CNS. The description is as above. The following applies: 10 µM unless noted.
On to `COC(=O)[C@@H](C)C[C@H](Cc1ccccc1)NC(=O)c1nc([C@@H](C[C@H](C(C)C)N(C)C(=O)[C@@H](NC(=O)[C@H]2CCCN2C)C(C)C)OC(C)=O)sc1C`, for which the growth is 5.39% (active).

Turning to `CCCCCSC1C2C(=O)C(Br)=CC13CCNc1c(O)c4c5c(c13)=[N+]2CCC=5C=N4` (stereo not drawn), the growth is -73.3% (active). Still for that read-out and setting: the same measure for `CC1=C(CCCOC(=O)CN)C2=C(C)C3(CC3)[C@@](C)(O)C(=O)C2=C1`: 82.3%. Same read-out and setting: the same measure for `COC(=O)CC[C@H](Cc1ccccc1)NC(=O)c1csc([C@@H](C[C@H](C(C)C)N(C)C(=O)[C@@H](NC(=O)[C@H]2CCCCN2C)C(C)C)OC(C)=O)n1`: 12.5%; for `COC(=O)CC12CC(NC(=O)c3csc([C@@H](C[C@H](C(C)C)N(C)C(=O)[C@@H](NC(=O)[C@H]4CCCCN4C)C(C)C)OC(C)=O)n3)(C1)C2`: 17.3%; for `O=C1CNC(c2ccccc2)c2cc(Cl)ccc2N1` (stereo not drawn): 105%. On the same count and under the same terms, the same measure for `CC1(C)N=C(N)N=C(N)N1c1cccc(CCCCc2ccc(Cl)c(S(=O)(=O)F)c2)c1`: 35.3%; for `CC(=O)O[C@H](C[C@H](C(C)C)N(C)C(=O)[C@@H](NC(=O)[C@H]1CCCCN1C)C(C)C)c1nc(C(=O)N[C@@H](Cc2ccccc2)C[C@H](C)C(=O)O)c(C(C)C)s1`: 15.4%. Turning to `COC(=O)[C@@H](C)C[C@H](Cc1ccccc1)NC(=O)c1csc(CC[C@H](C(C)C)N(C)C(=O)[C@@H](NC(=O)[C@H]2CCCCN2C)C(C)C)n1`, the growth is 14.8%.

On to `CCOP(=O)(NC[C@H]1O[C@](O)(CO)[C@@H](O)[C@@H]1O)OCC`, for which the growth is 101%. Still for that read-out and setting: the same measure for `COc1cc([C@@H]2c3cc4c(cc3[C@H](OC(C)=O)[C@H]3COC(=O)[C@H]23)OCO4)cc(OC)c1OC`: 18.9%; for `COC(=O)[C@@H](C)C[C@H](Cc1cn(C)c2ccccc12)NC(=O)c1csc([C@@H](C[C@H](C(C)C)N(C)C(=O)[C@@H](NC(=O)[C@H]2CCCCN2C)C(C)C)OC(C)=O)n1`: 15.4%. On the same count and under the same terms, under `CCOC(=O)[C@@H](C)C[C@H](Cc1ccccc1)NC(=O)c1csc([C@@H](C[C@H](C(C)C)N(C)C(=O)[C@@H](NC(=O)[C@H]2CCCCN2C)C(C)(C)C)OC(C)=O)n1` stands 14.7%. In the case of `CC1=C(CCCNS(C)(=O)=O)C2=C(C)C3(CC3)[C@@](C)(O)C(=O)C2=C1`, the growth is 1.79% (active). Still for that read-out and setting: under `COC(=O)[C@@H](C)C[C@H](Cc1ccccc1)NC(=O)c1cccc([C@@H](C[C@H](C(C)C)N(C)C(=O)[C@@H](NC(=O)[C@H]2CCCCN2C)C(C)C)OC(C)=O)n1` stands 14.6%; under `CNC(=O)Oc1ccc(C(C)(C)C)cc1OC(=O)NC`, 92.3%. On the same count and under the same terms, the same measure for `CC1(C)C(C(=O)c2cn(CCCCF)c3ccccc23)C1(C)C`: 86%; for `CC(=O)O[C@H](C[C@H](C(C)C)N(C)C(=O)[C@@H](NC(=O)[C@H]1CCCCN1C)C(C)C)c1nc(C(=O)NC2CCC(C(=O)O)CC2)cs1` (stereo partly drawn): 33.2%.

For the molecule `CCCC[C@H](NC(=O)[C@H]1CCCN1C)C(=O)N(C)[C@H](C[C@@H](OC(C)=O)c1nc(C(=O)N[C@@H](Cc2ccccc2)C[C@H](C)C(=O)OCC)cs1)C(C)C`, the growth was 8.61% (active). For `CCOC(=O)[C@@H](C)C[C@H](Cc1ccccc1)NC(=O)c1csc([C@@H](C[C@H](C(C)C)N(C)C(=O)CNC(=O)[C@H]2CCCCN2C)OC(C)=O)n1`, the growth was 18.7%. The same measure, in the same setting: under `COc1ccc([As]=[As]c2ccc(OC)c(NCS(=O)(=O)O)c2)cc1NCS(=O)(=O)O` (stereo not drawn) stands -43% (active).

Regarding `CC1=C(CCCOC(=O)[C@H](N)CC(C)C)C2=C(C)C3(CC3)[C@@](C)(O)C(=O)C2=C1`, the growth is 35.9%.

As for `O=[N+]([O-])c1cc(I)cc([N+](=O)[O-])c1`, the growth is 107%. As to `CC(=O)OC[C@]1(C)C=C2C(=O)[C@](C)(O)C3(CC3)C(C)=C2[C@H]1OC(=O)N(C)CCN(C)C(=O)OC(C)(C)C`, the growth is 4.09% (active). Consider `CC[C@H](C)[C@H](NC(=O)[C@H]1CCCCN1C)C(=O)N(C)[C@H](CCc1nc(C(=O)N[C@@H](Cc2ccccc2)C[C@H](C)C(=O)OC)cs1)C(C)C`, for which the growth was 10.2%. Same read-out and setting: the same measure for `COc1ccc(Nc2ccc([N+](=O)[O-])cc2[N+](=O)[O-])cc1CN(CCCl)CCCl`: 29.6%; for `COC(=O)CCc1c[nH]c2ccc(N(CCCl)CCCl)cc12`: 40.1%. On the same count and under the same terms, under `Nc1c(F)cc(-c2nc3cc(F)ccc3[se]2)cc1F` stands 93.6%; under `COC(=O)[C@@]1(C)CC[C@]2(C)CC[C@]3(C)C4=CC=C5C(=CC(=O)C(O)=C5C)[C@]4(C)CC[C@@]3(C)[C@@H]2C1`, -97.4% (active).

As to `COC(=O)[C@@H](C)C[C@H](Cc1ccccc1)NC(=O)c1nc([C@@H](C[C@H](C(C)C)N(C)C(=O)[C@@H](NC(=O)[C@H]2CCCCN2C)C(C)C)OC(C)=O)sc1C`, the growth was 14.6%.

Consider `CC(=O)O[C@H](C[C@H](C(C)C)N(C)C(=O)[C@@H](NC(=O)[C@H]1CCCN1C)C(C)C)c1nc(C(=O)N[C@@H](Cc2ccccc2)C[C@H](C)C(=O)O)c(C)s1`, for which the growth was 5.53% (active).

For the origin of these results see PubChem BioAssay (NCI).
